# Reference: PubChem BioAssay (NCATS)
# Inconclusive results are not listed. A number with no mark means an inactive call. Activity calls are given as the source filed them. The call rests on the fitted dose curve; in most records, active means well fitted cell-killing curve with a large enough effect; inconclusive means small, poorly fitted or top-dose-only effect; inactive means flat fitted curve, though single readings scatter.
# Experiment: Cell Viability - LYMP2-012 (AID 982);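 further: cellular ATP by luciferase luminescence where a drop means cytotoxicity; cells exposed to compound for one day before reading; 0% = DMSO only and full loss = 92 µM tetraoctylammonium bromide; nearly all actives have a fitted effect of over 55% in size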
# Settings: LYMP2-012 lymphoblastoid cell viability qHTS; series mostly up to 92.2 µM; activity change, negative = cytotoxicity: at the top concentration
Structure (SMILES),"activity change, negative = cytotoxicity",outcome
Oc1ccc(Cl)cc1,0.504%,–
COP(=S)(OC)Oc1ccc(SC)c(C)c1,5%,–
CC(C)c1cccc(C(C)C)c1O,5.56%,–
C[C@]12CCC(=O)C=C1CC[C@@H]1[C@@H]2CC[C@]2(C)C(=O)CC[C@@H]12,–,inactive
CCC(C)(C)c1ccc(O)cc1,-3.14%,–
CCCC(C)(COC(N)=O)COC(N)=O,1.67%,–
C[C@]1(O)CC[C@H]2[C@@H]3CCC4=CC(=O)CC[C@]4(C)[C@@]3(F)[C@@H](O)C[C@@]21C,0.0688%,–
COc1cc(OC)c(OC)cc1C=O,13.1%,–
CCOC(=O)CC(SP(=S)(OC)OC)C(=O)OCC (stereo not drawn),-21.3%,–
Clc1ccc(C(c2ccc(Cl)cc2)C(Cl)(Cl)Cl)cc1,4.26%,–
CC(C)NC(C)C,2.74%,–
Nc1ccccc1C(=O)O,6.76%,–
COC(=O)C(c1ccccc1)C1CCCCN1 (stereo not drawn),-22.5%,–
Nc1ccccc1,-8.17%,–
NCCc1ccc(O)cc1,-10.4%,–
O=P1(N(CCCl)CCCl)NCCCO1 (stereo not drawn),4.67%,–

# Experiment: Cell Viability - LYMP2-014 (AID 983);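 further: plate controls were DMSO only for no effect and 92 µM tetraoctylammonium bromide for full effect; nearly all actives have a fitted effect of over 50% in size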
# Settings: LYMP2-014 lymphoblastoid cells, viability qHTS; series mostly up to 92.2 µM; activity change, negative = cytotoxicity: at the top concentration
# Method in brief: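 Luminescent ATP signal (CellTiter-Glo, 30 min at room temperature) serves as the viability read-out after 24 hr compound exposure at 37 C. Cells were seeded at 2500 per well and settled 5 hr beforehand.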
Structure (SMILES),"activity change, negative = cytotoxicity",outcome
Oc1ccc(Cl)cc1,-1.18%,–
COP(=S)(OC)Oc1ccc(SC)c(C)c1,-6.84%,–
CC(C)c1cccc(C(C)C)c1O,-7.51%,–
C[C@]12CCC(=O)C=C1CC[C@@H]1[C@@H]2CC[C@]2(C)C(=O)CC[C@@H]12,–,inactive
CCC(C)(C)c1ccc(O)cc1,-0.0682%,–
C[C@]12CCC(=O)C=C1CC[C@@H]1[C@@H]2CC[C@@]2(C)[C@H]1CC[C@]2(C)O,-13.6%,–
CCCC(C)(COC(N)=O)COC(N)=O,-5.33%,–
CN1C[C@H](C(=O)N[C@]2(C)O[C@@]3(O)[C@@H]4CCCN4C(=O)[C@H](Cc4ccccc4)N3C2=O)C=C2c3cccc4[nH]cc(c34)C[C@H]21,-21.4%,–
C[C@]1(O)CC[C@H]2[C@@H]3CCC4=CC(=O)CC[C@]4(C)[C@@]3(F)[C@@H](O)C[C@@]21C,0.901%,–
COc1cc(OC)c(OC)cc1C=O,-1.03%,–
CCOC(=O)CC(SP(=S)(OC)OC)C(=O)OCC (stereo not drawn),6.94%,–
Clc1ccc(C(c2ccc(Cl)cc2)C(Cl)(Cl)Cl)cc1,-6.82%,–
CC(C)NC(C)C,9.2%,–
Nc1ccccc1C(=O)O,-3.68%,–
COC(=O)C(c1ccccc1)C1CCCCN1 (stereo not drawn),-19.2%,–
Nc1ccccc1,-3.47%,–
NCCc1ccc(O)cc1,0.307%,–
O=P1(N(CCCl)CCCl)NCCCO1 (stereo not drawn),-4.01%,–

# Experiment: Cell Viability - LYMP2-016 (AID 984);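 further: cells exposed to compound for 24 hours at 37 °C; on the % scale 0 is the no-effect control and ±100 the full control effect; nearly all actives have a fitted effect of over 55% in size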
# Settings: LYMP2-016 lymphoblastoid cell viability, qHTS; series mostly up to 92.2 µM; activity change, negative = cytotoxicity: at the top concentration
# Method in brief: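 Human lymphoblastoid cells (LYMP2-016), 2500/well in complete medium, preincubated 5 hr at 37 C, then compound-treated 24 hr at 37 C. Intracellular ATP read by CellTiter-Glo luminescence after 30 min at room temperature; AC50 from Hill-equation concentration-response fits.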
Structure (SMILES),"activity change, negative = cytotoxicity",outcome
Oc1ccc(Cl)cc1,-8.02%,–
COP(=S)(OC)Oc1ccc(SC)c(C)c1,4.76%,–
CC(C)c1cccc(C(C)C)c1O,-3.26%,–
C[C@]12CCC(=O)C=C1CC[C@@H]1[C@@H]2CC[C@]2(C)C(=O)CC[C@@H]12,–,inactive
CCC(C)(C)c1ccc(O)cc1,-2.19%,–
C[C@]12CCC(=O)C=C1CC[C@@H]1[C@@H]2CC[C@@]2(C)[C@H]1CC[C@]2(C)O,-16.2%,–
CCCC(C)(COC(N)=O)COC(N)=O,0.667%,–
C[C@]1(O)CC[C@H]2[C@@H]3CCC4=CC(=O)CC[C@]4(C)[C@@]3(F)[C@@H](O)C[C@@]21C,3.08%,–
COc1cc(OC)c(OC)cc1C=O,-1.44%,–
CCOC(=O)CC(SP(=S)(OC)OC)C(=O)OCC (stereo not drawn),-5.13%,–
Clc1ccc(C(c2ccc(Cl)cc2)C(Cl)(Cl)Cl)cc1,-10.8%,–
CC(C)NC(C)C,-1.08%,–
Nc1ccccc1C(=O)O,-2.14%,–
COC(=O)C(c1ccccc1)C1CCCCN1 (stereo not drawn),-19.3%,–
Nc1ccccc1,-2.6%,–
NCCc1ccc(O)cc1,-1.96%,–
O=P1(N(CCCl)CCCl)NCCCO1 (stereo not drawn),-0.232%,–

# Experiment: Cell Viability - LYMP2-018 (AID 985); further: nearly all actives have a fitted effect of over 50% in size; further: potency means the concentration at half of the fitted maximal effect;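 on activity change, negative = cytotoxicity: plate controls were DMSO only for no effect and tetraoctylammonium bromide at 92 µM for full effect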
# Settings: LYMP2-018 lymphoblastoid cells, viability (qHTS); series mostly up to 92.2 µM; activity change, negative = cytotoxicity: at the top concentration
# Method in brief: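 Luminescent ATP signal (CellTiter-Glo, read after 30 min at room temperature) reports viable cells after 24 hr compound treatment at 37 C. Concentration-response data were fitted to the standard Hill equation for AC50.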
Structure (SMILES),"activity change, negative = cytotoxicity",Potency
Oc1ccc(Cl)cc1,0.505%,–
COP(=S)(OC)Oc1ccc(SC)c(C)c1,-6.02%,–
CC(C)c1cccc(C(C)C)c1O,1.18%,–
C[C@]12CCC(=O)C=C1CC[C@@H]1[C@@H]2CC[C@]2(C)C(=O)CC[C@@H]12,–,inactive
CCC(C)(C)c1ccc(O)cc1,-17.8%,–
C[C@]12CCC(=O)C=C1CC[C@@H]1[C@@H]2CC[C@@]2(C)[C@H]1CC[C@]2(C)O,-14.7%,–
CCCC(C)(COC(N)=O)COC(N)=O,-7.59%,–
CN1C[C@H](C(=O)N[C@]2(C)O[C@@]3(O)[C@@H]4CCCN4C(=O)[C@H](Cc4ccccc4)N3C2=O)C=C2c3cccc4[nH]cc(c34)C[C@H]21,-28.5%,–
C[C@]1(O)CC[C@H]2[C@@H]3CCC4=CC(=O)CC[C@]4(C)[C@@]3(F)[C@@H](O)C[C@@]21C,-14.8%,–
COc1cc(OC)c(OC)cc1C=O,-5.09%,–
CCOC(=O)CC(SP(=S)(OC)OC)C(=O)OCC (stereo not drawn),-20.7%,–
Clc1ccc(C(c2ccc(Cl)cc2)C(Cl)(Cl)Cl)cc1,-25.8%,–
CC(C)NC(C)C,-13.6%,–
Nc1ccccc1C(=O)O,-13.2%,–
COC(=O)C(c1ccccc1)C1CCCCN1 (stereo not drawn),-17.3%,–
Nc1ccccc1,3.7%,–
O=C(O)CCCc1ccc(N(CCCl)CCCl)cc1,–,31.6 µM (active)
NCCc1ccc(O)cc1,-8.71%,–
O=P1(N(CCCl)CCCl)NCCCO1 (stereo not drawn),1.55%,–

# Experiment: Cell Viability - LYMP2-020 (AID 986);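 further: plate controls were DMSO only for no effect and tetraoctylammonium bromide at 92 µM for full effect; nearly all actives have a fitted effect of over 55% in size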
# Settings: series mostly up to 92.2 µM; activity change, negative = viability loss: at the top concentration
# Method in brief: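 Luminescent ATP signal (CellTiter-Glo, 30 min at room temperature) is the read-out after 24 h compound treatment of lymphoblastoid cells at 37 C. AC50 values come from Hill-equation fits across concentrations.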
Structure (SMILES),"activity change, negative = viability loss",outcome
Oc1ccc(Cl)cc1,-2.44%,–
COP(=S)(OC)Oc1ccc(SC)c(C)c1,-1.04%,–
CC(C)c1cccc(C(C)C)c1O,7.68%,–
C[C@]12CCC(=O)C=C1CC[C@@H]1[C@@H]2CC[C@]2(C)C(=O)CC[C@@H]12,–,inactive
CCC(C)(C)c1ccc(O)cc1,-10.8%,–
C[C@]12CCC(=O)C=C1CC[C@@H]1[C@@H]2CC[C@@]2(C)[C@H]1CC[C@]2(C)O,-17.9%,–
CCCC(C)(COC(N)=O)COC(N)=O,1.5%,–
CN1C[C@H](C(=O)N[C@]2(C)O[C@@]3(O)[C@@H]4CCCN4C(=O)[C@H](Cc4ccccc4)N3C2=O)C=C2c3cccc4[nH]cc(c34)C[C@H]21,-19.3%,–
C[C@]1(O)CC[C@H]2[C@@H]3CCC4=CC(=O)CC[C@]4(C)[C@@]3(F)[C@@H](O)C[C@@]21C,6.17%,–
COc1cc(OC)c(OC)cc1C=O,3.82%,–
CCOC(=O)CC(SP(=S)(OC)OC)C(=O)OCC (stereo not drawn),-7.55%,–
Clc1ccc(C(c2ccc(Cl)cc2)C(Cl)(Cl)Cl)cc1,5.37%,–
CC(C)NC(C)C,11.2%,–
Nc1ccccc1C(=O)O,4.03%,–
COC(=O)C(c1ccccc1)C1CCCCN1 (stereo not drawn),-11.5%,–
Nc1ccccc1,-9.21%,–
NCCc1ccc(O)cc1,-7.04%,–
O=P1(N(CCCl)CCCl)NCCCO1 (stereo not drawn),-6.25%,–
